A short description of this test: chemical genetic growth profiling, strain panel (AID 1159580).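 Also: tested at 20 µM; growth read once vehicle control cultures reached saturation at 30 °C; 1 = growth at the plate median or of vehicle wells; lower values mean less growth of the strain.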 Particulars: S. cerevisiae deletion strains, growth OD.
Where [1] appears, read: locus YDR363W, strain ESC2, stronger effect = lower value.
Where [2] appears, read: locus YER002W, strain NOP16, stronger effect = lower value.
Setting [3] is: locus YNL153C, strain GIM3, stronger effect = lower value.
The mark [4] stands for this setting: locus YNL175C, strain NOP13, stronger effect = lower value.
Where [5] appears, read: locus YNL197C, strain WHI3, stronger effect = lower value.
The mark [6] stands for this setting: locus YNL224C, strain SQS1, stronger effect = lower value.
Setting [7] is: locus YOR083W, strain WHI5 (second series), stronger effect = lower value.

Hit rate of the full screen: of about 5,500 compounds, about 2,000 (36%) were called active. Another 18% or so got no clear call; they are omitted. The list shows a part of the results. Unmarked numbers belong to inactive results. Rule as the data show it: active = normalized growth mostly below about 0.91 (no sharp cut-off); inconclusive = no clear call, values can overlap the other calls; inactive = mostly above about 0.92.

Turning to `C[N+](C)(C)CCOC(=O)CBr`, the normalized growth (locus YDR150W, strain NUM1, stronger effect = lower value) was 1.06 [resistant] (active); the normalized growth under setting [1] was 1.05; the normalized growth under setting [2] is 1; the normalized growth (locus YGR078C, strain PAC10, stronger effect = lower value) is 1.02; the normalized growth (locus YMR263W, strain SAP30, stronger effect = lower value) was 1.01; the normalized growth under setting [3] is 1.07. Also, the normalized growth runs as follows: under setting [4], 1.02; under setting [5], 0.985; under setting [6], 1.01; under setting [7], 1.05; (locus YPL241C, strain CIN2, stronger effect = lower value) 1.01.

Turning to `CNC(=O)OCC[N+](C)(C)C`, the normalized growth is, setting by setting: (locus YAL013W, strain DEP1, stronger effect = lower value) 0.99; (locus YAL040C, strain CLN3, stronger effect = lower value) 1; (locus YCL061C, strain MRC1 (second series), stronger effect = lower value) 0.992; under setting [1], 0.957; under setting [2], 0.968; (locus YJR075W, strain HOC1, stronger effect = lower value) 1.01. Also, the normalized growth is 1 (locus YNL128W, strain TEP1, stronger effect = lower value); 0.983 under setting [3]; 0.973 under setting [4]; 0.962 under setting [5]; 0.989 under setting [6]; 0.985 under setting [7].
